# High-throughput results: PubChem BioAssay, The Scripps Research Institute Molecular Screening Center
# MsrA inh – inhibits bovine methionine sulfoxide reductase A; purified bovine MsrA, absorbance read-out; inhibition, % at 15.5 µM; 0.75% of 360,000 active; in the data active = inhibition above about 4.5%
# PLCg1 inh – PLC-gamma1 (human) inhibition, primary screen. P19174. purified PLC-gamma1, fluorogenic substrate, fluorescence. inhibition, % at 12.2 µM. 0.84% of 370,000 active. AID 720700; in the data active = inhibition above about 9.5%
# MsrA act – bovine methionine sulfoxide reductase A activation; purified bovine MsrA, absorbance read-out; activation, % at 10.6 µM; 0.3% of 360,000 active; in the data active = activation above about 7.5%
# PLCb3 inh – blocks human PLC-beta3 enzyme activity. Q01970. inhibition, % at 12.2 µM. 0.18% of 370,000 active. Purified PLC-beta3, fluorogenic substrate, fluorescence; in the data active = inhibition above about 11%
# Numbers stand for hits; n = inactive; x = not tested or not shown. Compounds with a hit are over-represented: about 1.9% of the library has one in this group of screens.
SMILES,MsrA inh,PLCg1 inh,MsrA act,PLCb3 inh
CCOc1ccccc1NC(=O)CSc1nc(=O)n(Cc2ccccn2)c2c1CCC2,n,n,n,n
CCOc1ccc(CN(C)C(=O)c2ccc(S(=O)(=O)N(C)c3ccccc3OC)cc2)cc1,n,10,n,n
O=C1NC[C@@H](CCCCN2CCN(CCC3CCCCC3)C(=O)C2=O)N(Cc2ccccc2)C1=O,n,14,n,n
COC(=O)c1cc2c(c3c4cc(OC)ccc4n(S(=O)(=O)c4ccc(C)cc4)c13)C(=O)N(C)C2,n,n,x,n
C[C@@H]1C[C@H]2[C@@H](C)C(=O)N3[C@H](c4ccccc4)[C@H](C)C[C@H]3[C@@H](C)C(=O)N2[C@@H]1c1ccccc1,x,n,x,n
CC1=C(C#N)C(=O)NC(=O)/C1=C\c1ccc(-c2cc(C)c(C)cc2[N+](=O)[O-])o1,9.0,n,n,n
CN(C)c1ccc(/C=N\NC(=O)c2csnn2)cc1,7.3,n,n,n
CC(=O)[C@@]1(O)Cc2c(O)c3c(c(O)c2[C@H](O[C@H]2C[C@H](N)[C@H](O)[C@H](C)O2)C1)C(=O)c1ccccc1C3=O,4.6,n,n,n
COc1ccc(/C=N/Nc2nc(-c3ccc(Cl)cc3)cc(C(F)(F)F)n2)c(OC)c1,4.6,n,n,n
CCN(CC)C(=O)Oc1cc2c(-c3cc4cccc(OC)c4o3)cc(=O)oc2cc1C,n,n,n,n
O=C(Nc1nc(-c2ccc(S(=O)(=O)N3CCOCC3)cc2)cs1)c1ccccc1,n,n,n,n
O=C(CNS(=O)(=O)c1ccccc1)N1CCN(c2ncccn2)CC1,x,n,x,n
COc1cc2c(cc1OC)C(C(=O)O)C(c1ccc3c(c1)OCO3)N(C)C2=O (stereo unspecified),n,n,x,n
COc1ccc(CCNC(=O)Cn2nnc(-c3ccccc3F)n2)cc1OC,n,9.9,n,n
C=CCn1cccc(C(=O)Nc2cc(OC)ccc2OC)c1=O,4.7,n,n,n
NC(=S)N=Nc1c(O)n(CCCl)c2ccccc12,4.6,n,n,n
CC(C)C[C@H]1COc2cc(N3CCCC3)ccc2S(=O)(=O)N1,n,n,x,n
CC(OC(=O)c1ccco1)C(=O)Nc1ccc(C(F)(F)F)cc1 (stereo unspecified),n,12,n,n
COc1cc(/C=N/NC(=O)c2ccc(CN3c4cccc5cccc(c45)S3(=O)=O)cc2)cc(OC)c1O,4.6,n,n,n
CCN(CC)c1ccc(/C=N/NC(=O)OC)c(O)c1,7.2,n,n,n
O=C(O)C1Cc2ccccc2-c2ccccc2C1,n,n,n,n
Cc1cccc(C(=O)N2CCC(=O)N(C(COCc3ccccc3)Cc3ccccc3)CC2)c1 (stereo unspecified),n,15,n,n
C/C(C/C(C)=C1/SC(=S)NC1=O)=C1\SC(=S)NC1=O,n,73,n,n
Clc1cccc2sc(N3CCCCC3)nc12,n,n,n,n
CC1(C(=O)Nc2cccc3cccnc23)CCN1C(=O)Cc1ccc(Cl)cc1Cl (stereo unspecified),n,n,n,n
SMILES,MsrA inh,PLCg1 inh,MsrA act,PLCb3 inh
CC(C)COc1ccc(C(=O)Nc2ccc(NC(=O)c3ccco3)c(Cl)c2)cc1,n,n,n,n
CCN(CC)c1ccc(N=Cc2ccc(N(CC)CC)cc2O)cc1,4.6,n,n,n
Nc1nc2ccc(S(=O)(=O)N3CCCCC3)cc2s1,n,48,n,n
CCc1ccc(NC(=O)CN(CC(=O)Nc2ccc(CC)cc2)CC(C)O)cc1 (stereo unspecified),n,11,n,n
CCOc1ccc(NC(=O)CN2CCCN(c3ccc(OC)cc3)CC2)cc1,x,n,x,n
O=C(O)c1ccccc1NS(=O)(=O)c1cccc2cccnc12,n,n,n,11
NC(=O)CC[C@@H]1NC(=O)[C@H](CO)NC(=O)c2cc([N+](=O)[O-])cc(I)c2OCC[C@@H](C(N)=O)NC1=O,n,14,n,n
O=S(=O)(c1ccccc1)N1CCCc2nc(-c3ccc(Br)cc3)ccc21,n,n,x,n
C=CCN1[C@@H](CC(C)C)COc2cccc(NCCCN3CCOCC3)c2S1(=O)=O,n,n,x,n
COC(=O)C1=C(C)N(Cc2ccccc2C(F)(F)F)C(=NCc2ccccc2C(F)(F)F)NC1c1ccc(F)cc1 (stereo unspecified),n,n,x,n
COc1cccc(-c2nc3nc(C)cc(C)n3c2NC2CCCC2)c1,n,n,n,n
N#Cc1ccc(S(=O)(=O)N2CCCc3nc(-c4ccc(F)cc4)ccc32)cc1,n,n,x,n
CCOC(=O)CC[C@@]1(C(=O)OCC)C[C@@H](CC(=O)N2CCCC2)C(=O)N2CCCC=C21,x,n,x,n
O=C(CN1C(=O)N/C(=C\c2ccccc2OCc2ccc(C(=O)O)cc2)C1=O)Nc1ccccc1F,4.6,n,n,n
O=c1c2ccccc2oc2cc(NCCCN3CCOCC3)ccc12,4.6,n,n,n
CCOc1ccc(-c2cc(C(=O)NCCCN3CCN(CC)CC3)c3ccccc3n2)cc1,4.6,n,n,n
O=C1NC[C@H](CCCCN2C[C@H](Cc3ccc(O)cc3)N(CCc3ccccc3)C(=O)C2=O)N(CCc2ccc(O)cc2)C1=O,n,n,n,n
CCN1CCN(C(CNS(=O)(=O)c2ccc(Cl)cc2)c2cccnc2)CC1 (stereo unspecified),n,12,n,n
CN1CC[C@@H]2CN(S(=O)(=O)c3ccccc3)[C@H](c3ccccc3Br)C[C@@H]21,n,n,x,n
CN(C)c1ccc(C=Nc2ccccc2C(N)=O)cc1,5.6,n,n,n
O=[N+]([O-])c1ccc(OC[C@@H](O)CN2CCC(C(O)(c3ccccc3)c3ccccc3)CC2)c(Cl)c1,x,n,x,n
O=C(c1cccc2ccccc12)N1CCC(N2CCN(c3ccccc3)CC2)CC1,n,15,n,n
CC(CCCN1CCCC1)Nc1ccnc2cc(Cl)ccc12 (stereo unspecified),4.8,n,n,n
O=C(/C=C/c1ccc(Br)cc1)c1ccc(NC2=NCCCS2)cc1,4.8,n,n,n
O=c1ccc2cc3c([nH]c4ccc(Br)cc43)oc-2c1O,n,10,n,n
SMILES,MsrA inh,PLCg1 inh,MsrA act,PLCb3 inh
CCCCOCCCNC(=O)C[C@H]1C[C@@]2(C(=O)OC)C(=C[C@H](C(C)(C)C)O[C@@H]2C)N(Cc2ccccc2)C1=O,n,n,x,n
O=C(Nc1ccc(Br)cc1)c1cccc(N2C(=O)C3C4C=CC(C4)C3C2=O)c1 (stereo unspecified),n,14,n,n
CC(C)(C)C(=O)CSc1nnc(SCc2cccc3ccccc23)s1,x,n,x,n
COC(=O)[C@H](C(C)C)N(CCc1cn(CC2CCCCC2)nn1)S(=O)(=O)c1ccc(F)cc1Br,x,n,x,n
NS(=O)(=O)c1ccc2c(c1)C(=NO)c1cc(S(N)(=O)=O)ccc1-2,n,n,n,n
CCOC(=O)C1=C(CS(=O)(=O)c2ccccc2)NC(=O)NC1c1ccccc1OC (stereo unspecified),n,n,n,n
NC(c1csc(NC(=O)c2cccc(OC(F)(F)F)c2)n1)c1ccccc1Cl (stereo unspecified),n,n,n,n
NC(=O)c1c(N)[nH]c(C(=O)c2ccccc2)c1-c1ccc2c(c1)OCO2,n,n,x,n
COc1cc(/C=C/C(=O)Nc2ccc3nc4n(c(=O)c3c2)CCCC4)cc(OC)c1OC,4.6,n,n,n
CC(c1nc2ccccc2c(=O)[nH]1)N1CCN(S(=O)(=O)c2ccc(F)c(Cl)c2)CC1 (stereo unspecified),n,n,n,n
